# Results reported in PubChem BioAssay AID1851 (National Center for Advancing Translational Sciences (NCATS), 2009).
# Values joined by “and” are separate entries in the source; they are usually repeats but may differ in a detail not shown here. Identical values can stand only once. In all, about 16,000 compounds went through this assay and about 5,800 (36%) were called active. Roughly 23% stayed inconclusive and do not appear here. The list shows a part of the results. Unmarked numbers belong to inactive results. Calls come from the whole dose curve; as a rule, active = well fitted curve in the direction sought with a large enough effect; inconclusive = small, poorly fitted or top-dose-only effect, or effect the other way; inactive = no such curve, though single readings can be large or run the other way.
# Target: Cytochrome P450 2C19 (Homo sapiens) (UniProt P33261)
# Sequence (P33261 whole entry, looked up): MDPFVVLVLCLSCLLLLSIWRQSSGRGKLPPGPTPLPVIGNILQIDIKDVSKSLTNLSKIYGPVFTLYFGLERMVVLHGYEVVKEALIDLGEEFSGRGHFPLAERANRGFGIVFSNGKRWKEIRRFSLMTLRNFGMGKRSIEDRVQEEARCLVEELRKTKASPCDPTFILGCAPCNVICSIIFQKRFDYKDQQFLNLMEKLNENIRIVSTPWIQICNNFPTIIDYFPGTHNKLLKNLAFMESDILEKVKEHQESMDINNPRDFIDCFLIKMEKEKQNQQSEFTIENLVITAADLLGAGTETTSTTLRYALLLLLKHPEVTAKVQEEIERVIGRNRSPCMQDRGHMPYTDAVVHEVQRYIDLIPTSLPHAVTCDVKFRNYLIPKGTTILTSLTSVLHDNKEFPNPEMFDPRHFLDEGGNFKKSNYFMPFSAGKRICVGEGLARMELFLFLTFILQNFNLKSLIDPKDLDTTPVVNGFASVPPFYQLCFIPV
# Assay: Cytochrome panel assay with activity outcomes
# Settings: recombinant CYP, pro-luciferin dealkylation, luminescence, p450-cyp2c19; series mostly up to 57.1 µM; activity, negative = inhibition: at the top concentration
# % is set by controls: 0 for no effect and ±100 for the full control effect.
Structure (SMILES),"activity, negative = inhibition",AC50
C[C@@H](O)CN(CCN(C[C@@H](C)O)C[C@@H](C)O)C[C@@H](C)O.O=[N+]([O-])O.[Cu],–,0.398 µM (active)
CCCN(C/C=C\I)[C@@H]1CCc2ccc(O)cc2C1,–,1 µM (active)
CCCCN1C(=O)/C(=C\c2ccco2)C(=O)N(CCc2ccccc2)C1=O,–,10 µM (active)
c1ccc(CCN2CCCCCC2)nc1,38.1% [at 11.4 µM],–
Nc1nc(N)c(N=Nc2ccc([As](=O)(O)O)c(O)c2)c(N)n1,31% [at 11.4 µM],–
C[C@]12CC[C@H]3c4ccc(O)cc4CC[C@@H]3[C@H]1CC[C@@H]2OP(=O)(O)O,34.7% [at 11.4 µM],–
C[C@H](CN(C)C)C(C#N)(c1ccccc1)c1ccccc1,31.1% [at 11.4 µM],–
CCSCC[C@H](N)C(=O)O,-18% [at 11.4 µM],–
C=C(C)[C@H]1CN[C@H](C(=O)O)[C@@H]1CC(=O)O,28%,–
NP(N)(=O)NC(=O)c1ccc(F)cc1,3.06%,–
CS(=O)(=O)N1CCCC(C(=O)N2CCC3(CC2)OCCO3)C1 (configuration not stated),–,10 µM (active)
Nc1nc(N)c(N=Nc2ccc([As](=O)(O)O)cc2)c(=O)[nH]1,19% [at 11.4 µM],–
N=C(N)SCc1ccc(Cl)c2ccccc12 (tested in a mixture with another compound),-27.8% [at 11.4 µM] and -26.6% [at 11.4 µM],–
COC[C@H]1OC(=O)c2coc3c2[C@@]1(C)C1=C(C3=O)[C@H]2CCC(=O)[C@@]2(C)C[C@H]1OC(C)=O,-4.95%,–
CCc1ccc(CCN2CCCCC2)nc1,-27.8% [at 11.4 µM],–
COc1ccc2c(c1)CCC1C2CC[C@]2(C)[C@H](NCCCCCCN3C(=O)C=CC3=O)CC[C@@H]12 (some centres not stated),33.9%,–
CCCN(CCC)C(=O)Cc1c(-c2ccc(Cl)cc2)nc2c(Cl)cc(Cl)cn12,16.9%,–
CCCN1CCO[C@@H]2c3cc(O)ccc3OC[C@H]21,-29.4%,–
CC(=O)O[C@H]1CC[C@@]2(C)[C@@H](CC[C@H]3[C@H]2CC(=O)[C@@]2(C)[C@@H]3C[C@H]3CC(C)=CC(=O)[C@H]32)C1,-7.79% [at 11.4 µM],–
C(=NC12CN3CN(CN(C3)C1)C2)c1cccs1,-36.5%,–
Cn1c(O)c(C(c2ccccn2)c2c(O)n(C)c(=S)n(C)c2=O)c(=O)n(C)c1=S,-17.6%,–

Structure (SMILES),"activity, negative = inhibition",AC50
Oc1ccc([C@H](O)[C@@H]2CCCCN2)cc1O,10% [at 11.4 µM],–
C[C@]12CC[C@@H]3[C@H](CCC4=CC(=O)CC[C@]43C)[C@]1(O)CC[C@@]2(O)C(=O)CO,24.8% [at 11.4 µM],–
Nc1ncnc2c1ncn2[C@@H]1O[C@@H](COP(=O)(O)CP(=O)(O)OP(=O)(O)O)[C@H](O)[C@@H]1O,0.925%,–
O=c1c(O)c(-c2ccc(O)c(O)c2)oc2cc(O)cc(O)c12,18.3%,–
COc1ccc(C[C@H]2NC[C@H](O)[C@@H]2OC(C)=O)cc1,–,3.16 µM (active)
C[C@](N)(CCP(=O)(O)O)C(=O)O,-26.4%,–
CC(C)CCC1(CCN)C(=O)NC(=O)NC1=O,5.97% [at 11.4 µM],–
CN1CCN(c2ccc3ccccc3n2)CC1,–,inactive
C[C@@]12CC[C@@H]3[C@H](CCC4=CC(=O)CC[C@]43C)[C@@H]1CC[C@@H]2C(=O)Cn1cnc2c(=S)nc[nH]c21,-3.21% [at 11.4 µM],–
CC(=O)[C@]1(O)CC[C@@H]2[C@H]3C[C@@H](C)C4=CC(=O)CC[C@@]4(C)[C@H]3[C@@H](O)C[C@]21C,-31.5% [at 11.4 µM],–
c1ccc2cc(CC3=NCCN3)ccc2c1,-11.6%,–
NC(=O)c1ccc(-c2nc(-c3ccc4c(c3)OCO4)c(-c3ccccn3)[nH]2)cc1,–,2.51 µM (active)
NCC[C@H](O)C(=O)N[C@H]1C[C@@H](N)[C@@H](O[C@H]2O[C@@H](CN)[C@@H](O)[C@@H](O)[C@@H]2N)[C@@H](O[C@H]2O[C@@H](CO)[C@@H](O)[C@@H]2O)[C@@H]1O,23.6% [at 25.6 µM],–
C[C@@H]1O[C@H](O[C@@H]2CC[C@@]3(C=O)[C@H]4CC[C@@]5(C)[C@@H](C6=CC(=O)OC6)CC[C@@]5(O)[C@@H]4CC[C@]3(O)C2)C[C@H](O)[C@@H]1O,17.6% [at 25.6 µM],–
CC1(C)N=C(N)N=C(N)N1c1cccc(C(=O)Nc2ccc(S(=O)(=O)F)cc2)c1,25.1% [at 11.4 µM],–
NC(=NCCc1ccc(I)cc1)SCCCc1cnc[nH]1,-36.4%,–
COc1cc2c3cc1Oc1c(O)c(OC)cc4c1[C@@H](Cc1ccc(cc1)Oc1cc(ccc1O)C[C@H]3N(C)CC2)N(C)CC4,-11% [at 11.4 µM],–
CN1CC[C@@]2(CCCN(C(=O)Oc3ccccc3)C2)C1,-1.21%,–
O=c1[nH]c(=O)n([C@H]2C[C@H](O)[C@H](CO)O2)cc1/C=C\Br,19.9%,–
CC(C)(C)NC[C@@H](O)COc1cccc2[nH]c(C#N)cc12,–,15.8 µM (active)
Cc1cc2c(C(C)C)c(O)c(O)c(C=O)c2c(O)c1-c1c(C)cc2c(C(C)C)c(O)c(O)c(C=O)c2c1O,-44.4%,–
